The results in this text go back to article PMC7826789 (International Journal of Molecular Sciences, 2021).
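Note: KINOMEscan scanMAX binding as percent activity remaining versus control; lower means stronger binding.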

The experiment deals with ABL1(F317L)-phosphorylated. To be noted: Compound Concentration (nM):1000.
For `COc1cc(/C=N/Nc2ncnc3[nH]ncc23)ccc1O` [GW578748X], the “Percent Control” value turned out to be 23%.

Regarding `NS(=O)(=O)c1ccc(N/N=C2\C(=O)Nc3ccc(-c4cnco4)cc32)cc1` [GW276655], the “Percent Control” value is reported as 74%.

Regarding `CN1CCN(C(=O)c2ccc(NC(=O)Nc3ccc(N(C)c4ccnc(Nc5ccc(CS(C)(=O)=O)cc5)n4)cc3)cc2)CC1.Cl` [GW830263A], the “Percent Control” value stood at 34%.

As to `CCS(=O)(=O)c1ccc(OC)c(Nc2ncc(-c3cccc(OC)c3)o2)c1` [GW580509X], the “Percent Control” value is 6.2%.

With `Cl.O=S1CCN(Cc2ccc(-c3ccc4ncnc(Nc5ccc(OCc6ccccc6)c(F)c5)c4c3)o2)CC1` [GW576924A], the “Percent Control” value stood at 70%.

Take `CC1=C(C(=O)Nc2ccc3[nH]ncc3c2)C(c2ccc3ccccc3c2)CC(=O)N1` (stereo not drawn) [GSK270822A]: the “Percent Control” value turned out to be 68%.

In the case of `COc1ccc2c(-c3ccnc(Nc4cccc(OC(F)(F)F)c4)n3)cnn2n1` [GW810372X], the “Percent Control” value is 100%.

In the case of `Cl.O=C(Nc1ccc(Oc2ccc3[nH]c(NC(=O)c4ccco4)nc3c2)cc1)Nc1cc(C(F)(F)F)ccc1F` [GW683134A], the “Percent Control” value was found to be 54%.

Regarding `CN(C)c1cc2c(Nc3ccc4c(cnn4Cc4ccccc4)c3)ncnc2cn1` [GW282974X], the “Percent Control” value worked out at 50%.

As for `CCS(=O)(=O)c1ccc(OC)c(Nc2ncc(-c3cccc(F)c3)o2)c1` [GW621970X], the “Percent Control” value was determined as 5.4%.

Turning to `COc1cc(C)c(N(C)C(=O)CN(C)C)cc1Nc1nc(Nc2cccc(F)c2C(N)=O)c2cc[nH]c2n1` [GSK2219385], the “Percent Control” value is reported as 56%.

Turning to `Cl.c1ccc(Cc2nc3ccc(Nc4ncnc5ccccc45)cc3[nH]2)cc1` [GR269666A], the “Percent Control” value was 92%.
